Laboratory results as given in PubChem BioAssay.
A number with no mark means an inactive call. Active and inactive are the calls of the source.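 How the source made its calls: active means compound that reduces growth-factor-driven endothelial tube area in a mixed cell culture, no cutoff stated; inactive means the rest.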

Experiment: inhibition of endothelial tube formation, primary screen, imaging, VEGF stimulated, CD31 staining, tube area, NPC library (AID 1117340)
Conditions: VEGF-stimulated ADSC/ECFC co-culture, at 10 µM, active compounds read high

SMILES | tube area decrease
C[C@@H]1CCN(C(=O)[C@H](CCCN=C(N)N)NS(=O)(=O)c2cccc3c2NC[C@H](C)C3)[C@@H](C(=O)O)C1 | -5.4%
Nc1cc(C(F)(F)F)ccc1S | 44.8% (active)
c1ccc(C(O[C@H]2CCCN(CCc3ccc4c(c3)OCO4)C2)c2ccccc2)cc1 | -6.8%
CCN(CC)CCOc1ccccc1C(=O)CCc1ccccc1 | 0.9%
CCOCCOC(=O)/C=C/c1ccc(OC)cc1 | 18.9%
CC1(C)S[C@@H]2[C@H](NC(=O)Cc3ccccc3)C(=O)N2[C@H]1C(=O)O (tested in a mixture with another compound) | -6.3%
Cc1cnc(NS(=O)(=O)c2ccc(N)cc2)nc1 | -8.2%
CC(C)[C@H](N)C(=O)O | -14.8%
CCOC(=O)c1c(N)sc2c1CCN(Cc1ccccc1)C2 | 33.8%
CC1(C)CO[C@@H](CC(=O)O)CN1 | -11.6%
O=Cc1ccccc1C=O | 9.9%
COc1cc2c(cc1OC)C(C(C(=O)N(CCc1ccc(OC)c(OC)c1OC)CCc1ccc(OC)c(OC)c1OC)c1ccccc1)=NCC2 (configuration not stated) | 20.6%
CC(=O)N1CCN(c2ccc(O)cc2)CC1 | -25.3%
C[C@H]1O[C@@H](O[C@H]2CC[C@@]3(C)[C@H](CC[C@@H]4[C@@H]3C[C@@H](O)[C@]3(C)[C@@H](C5=CC(=O)OC5)CC[C@]43O)C2)C[C@H](O)[C@@H]1O[C@H]1C[C@H](O)[C@H](O[C@H]2C[C@H](O)[C@H](O[C@@H]3O[C@H](CO)[C@@H](O)[C@H](O)[C@H]3O)[C@@H](C)O2)[C@@H](C)O1 | 108% (active)
Cc1ncc(C[n+]2csc(CCOP(=O)(O)O)c2C)c(N)n1 | -8.2%
CC(C)(Cc1c[nH]c2ccccc12)NCC(O)COc1ccccc1C#N (configuration not stated) | 12.6%
CCC(C(=O)NC(=O)NC(C)=O)c1ccccc1 (configuration not stated) | 7.5%
CCCCCOc1ccc(C2SC(=O)NC2=O)cc1OCC (configuration not stated) | 5.8%
Cc1cc(N)c2cc(NC(=O)Nc3ccc4nc(C)cc(N)c4c3)ccc2n1 | -0.3%
CC(C)NCCCC1(C(N)=O)c2ccccc2-c2ccccc21 | 24.7%
CC(=O)c1ccc(OCC(=O)N2CCCCC2)cc1 | 7% (active)
C[C@H](CCC(=O)O)[C@H]1CC[C@H]2[C@H]3[C@@H](CC[C@]12C)[C@@]1(C)CC[C@@H](O)C[C@H]1C[C@@H]3O | -26.9%
